This passage reports Potency results from PubChem BioAssay (Tox21).

Results filed as inconclusive are left out. Active and inactive are the calls of the source. Unless noted, calls follow the shape of the full dose curve.

Assay [1] in a line: qHTS assay to identify small molecule antagonists of the sonic hedgehog signaling (Shh) pathway (AID 1259369). Also: nearly all actives have a fitted effect of over 45% in size. Also: potency is read from the fitted curve at half-maximal effect. In a few lines:
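Stable Gli1-Luc reporter NIH/3T3 clone; quantitative HTS in stimulated mode with conditioned medium. Luminescence measured after 24hr compound treatment at 37 C.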

For assay [2], the target named is Estrogen receptor beta (Homo sapiens) (UniProt Q92731). The experiment in a line: qHTS assay to identify small molecule agonists of the estrogen receptor beta (ER-beta) signaling pathway (AID 1259377; active = well fitted activation curve with a large enough effect in the signal ratio in the repeat runs, not every such curve was filed as active; the % refers to the signal ratio). In a few lines: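 Agonist mode cell assay in GripTite HEK293T cells expressing an ER-beta fusion that drives beta-lactamase from an Upstream Activator Sequence; 16 hr compound exposure at 37C, then 2 h LiveBLAzer B/G FRET substrate at room temperature, fluorescence read-out.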
Estrogen receptor beta (Homo sapiens), sequence (Q92731 whole entry, looked up, the tested form may be a part): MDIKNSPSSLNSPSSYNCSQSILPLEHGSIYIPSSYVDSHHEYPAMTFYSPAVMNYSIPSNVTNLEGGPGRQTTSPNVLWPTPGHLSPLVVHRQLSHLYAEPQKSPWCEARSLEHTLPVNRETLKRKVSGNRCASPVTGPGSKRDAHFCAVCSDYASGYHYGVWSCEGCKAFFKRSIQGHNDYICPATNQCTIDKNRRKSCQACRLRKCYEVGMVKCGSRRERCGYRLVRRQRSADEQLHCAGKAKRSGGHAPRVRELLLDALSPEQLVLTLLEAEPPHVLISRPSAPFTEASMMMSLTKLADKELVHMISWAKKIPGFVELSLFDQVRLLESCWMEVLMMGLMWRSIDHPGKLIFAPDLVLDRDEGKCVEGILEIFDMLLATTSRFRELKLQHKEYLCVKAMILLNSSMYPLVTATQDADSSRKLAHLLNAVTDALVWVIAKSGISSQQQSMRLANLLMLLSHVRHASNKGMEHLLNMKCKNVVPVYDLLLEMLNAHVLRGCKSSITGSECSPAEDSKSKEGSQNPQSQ

Assay [3] shares this target. The experiment in a line: qHTS assay to identify small molecule antagonists of the estrogen receptor beta (ER-beta) signaling pathway (AID 1259378; active = well fitted inhibition curve with a large enough effect in the signal ratio in the repeat runs, not every such curve was filed as active; the % refers to the signal ratio; also: potency is read from the fitted curve at half-maximal effect). In a few lines:
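Antagonist mode: compounds added to beta-lactamase reporter HEK293T ER-beta-UAS cells stimulated with E2 (1nM final), 16 hr at 37C. LiveBLAzer B/G FRET substrate, 2 hours room temperature, fluorescence read-out.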
On the technique in general: Quantitative high-throughput screening tests each substance at several concentrations.

A short description of assay [4]: qHTS assay to identify small molecule agonists of the androgen receptor (AR) signaling pathway in the presence of an antagonist - cell viability counter screen (AID 1259379; active = well fitted curve in the direction sought with a large enough effect in the repeat runs; an effect the other way counts as inactive or inconclusive; also: nearly all actives have a fitted effect of over 25% in size; also: potency is read from the fitted curve at half-maximal effect). In a few lines: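 Nilutamide-containing (3.0uM final) MDA-kb2 cultures, 3,000 cells/well, were treated with compounds across 15 concentrations. After 16 hr at 37C with no CO2, cell viability was determined by CellTiter-Fluor fluorescence in the luciferase assay wells.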

A short description of assay [5]: qHTS assay to identify small molecule agonists of the estrogen receptor beta (ER-beta) signaling pathway - cell viability counter screen (AID 1259380; active = well fitted curve in the direction sought with a large enough effect in the repeat runs; an effect the other way counts as inactive or inconclusive; also: nearly all actives have a fitted effect of over 30% in size; also: potency is read from the fitted curve at half-maximal effect). In a few lines: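 Steps: plate ER-beta-UAS-bla HEK293T cells, rest 6 hr; add compounds in DMSO; incubate 16 hr at 37C, 5% CO2; add FRET substrate 2 hr; add CellTiter-Glo, wait 30 min at room temperature; read luminescence.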

Assay [6] in a line: qHTS assay to identify small molecule antagonists of the estrogen receptor beta (ER-beta) signaling pathway - cell viability counter screen (AID 1259382; active = well fitted curve in the direction sought with a large enough effect in the repeat runs; an effect the other way counts as inactive or inconclusive; also: nearly all actives have a fitted effect of over 55% in size; also: potency is read from the fitted curve at half-maximal effect). In a few lines:
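Viability is scored by CellTiter-Glo luminescence (30 min, room temperature) in ER-beta-UAS-bla HEK293T wells already read for reporter fluorescence. Compound exposure lasts 16 hr at 37C alongside 1nM 17-beta-estradiol in charcoal-stripped serum medium.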

Assay [7] can be described thus: qHTS assay to identify small molecule agonists or antagonists of the thyroid stimulating hormone receptor (TSHR) signaling pathway - wild type cell line counter screen (AID 1259384). In a few lines: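 Counter screen in untransfected Hek293: compounds (15-point titration, triplicate) plus phosphodiesterase inhibitor Ro20-1724 added after 18 h plating; 30 min RT. Intracellular cAMP via competitive d2/cryptate immunoassay, 1 h incubation.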

The target of assay [8] is Thyrotropin receptor (Homo sapiens) (UniProt P16473). The experiment in a line: qHTS assay to identify small molecule antagonists of the thyroid stimulating hormone receptor (TSHR) signaling pathway (AID 1259385). Also: nearly all actives have a fitted effect of over 20% in size. In a few lines:
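Antagonist mode: compound-treated TSHR-expressing HEK293 cells were stimulated with 1.5 ng/mL TSH (final) in presence of Ro20-1724 for 30 min at RT. HTRF cAMP detection after 1 h; each compound tested at 15 concentrations, triplicate.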

For assay [9], the target named is Estrogen receptor (Homo sapiens) (UniProt P03372). The experiment in a line: qHTS assay to identify small molecule agonists of the estrogen receptor alpha (ER-alpha) signaling pathway in the presence of an antagonist (AID 1259383). Also: top concentration of the series differs between compounds; nearly all actives have a fitted effect of over 15% in size. In a few lines:
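Readout was ERE-driven luciferase luminescence in VM7Luc4E2 cells, which express full-length ER-alpha endogenously. Compounds were tested at 15 concentrations for 22hr alongside 10.0nM ICI-182,780 (final concentration).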

In assay [10] the target is Androgen receptor (Homo sapiens) (UniProt P10275). The experiment in a line: qHTS assay to identify small molecule agonists of the androgen receptor (AR) signaling pathway in the presence of an antagonist (AID 1259381). Also: nearly all actives have a fitted effect of over 15% in size. In a few lines:
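Reporter-gene luminescence from MDA-kb2 cells exposed 16hr at 37C (0% CO2) to 15-point compound titrations with 3.0uM final nilutamide as AR antagonist.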

Thyrotropin receptor (Homo sapiens), sequence (P16473 whole entry, looked up): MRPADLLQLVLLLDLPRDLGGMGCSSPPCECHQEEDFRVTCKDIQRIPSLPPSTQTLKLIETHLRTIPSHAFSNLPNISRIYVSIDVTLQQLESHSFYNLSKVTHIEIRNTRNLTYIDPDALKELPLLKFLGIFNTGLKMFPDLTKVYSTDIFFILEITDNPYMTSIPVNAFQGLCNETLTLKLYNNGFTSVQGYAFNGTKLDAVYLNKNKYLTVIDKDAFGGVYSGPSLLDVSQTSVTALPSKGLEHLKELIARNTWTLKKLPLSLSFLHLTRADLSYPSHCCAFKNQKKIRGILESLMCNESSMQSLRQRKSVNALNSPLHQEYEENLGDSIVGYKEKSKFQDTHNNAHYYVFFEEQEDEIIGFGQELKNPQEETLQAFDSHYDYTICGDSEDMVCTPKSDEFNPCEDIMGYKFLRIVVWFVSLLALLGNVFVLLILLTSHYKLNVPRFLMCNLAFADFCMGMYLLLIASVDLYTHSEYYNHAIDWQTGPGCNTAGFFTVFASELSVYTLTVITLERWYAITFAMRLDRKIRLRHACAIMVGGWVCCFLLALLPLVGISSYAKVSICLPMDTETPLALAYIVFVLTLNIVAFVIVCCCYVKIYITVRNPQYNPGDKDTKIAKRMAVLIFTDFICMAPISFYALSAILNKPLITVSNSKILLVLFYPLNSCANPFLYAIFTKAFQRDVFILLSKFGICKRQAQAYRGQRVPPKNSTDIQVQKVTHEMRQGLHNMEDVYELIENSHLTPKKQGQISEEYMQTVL
Androgen receptor (Homo sapiens), sequence (P10275 whole entry, looked up): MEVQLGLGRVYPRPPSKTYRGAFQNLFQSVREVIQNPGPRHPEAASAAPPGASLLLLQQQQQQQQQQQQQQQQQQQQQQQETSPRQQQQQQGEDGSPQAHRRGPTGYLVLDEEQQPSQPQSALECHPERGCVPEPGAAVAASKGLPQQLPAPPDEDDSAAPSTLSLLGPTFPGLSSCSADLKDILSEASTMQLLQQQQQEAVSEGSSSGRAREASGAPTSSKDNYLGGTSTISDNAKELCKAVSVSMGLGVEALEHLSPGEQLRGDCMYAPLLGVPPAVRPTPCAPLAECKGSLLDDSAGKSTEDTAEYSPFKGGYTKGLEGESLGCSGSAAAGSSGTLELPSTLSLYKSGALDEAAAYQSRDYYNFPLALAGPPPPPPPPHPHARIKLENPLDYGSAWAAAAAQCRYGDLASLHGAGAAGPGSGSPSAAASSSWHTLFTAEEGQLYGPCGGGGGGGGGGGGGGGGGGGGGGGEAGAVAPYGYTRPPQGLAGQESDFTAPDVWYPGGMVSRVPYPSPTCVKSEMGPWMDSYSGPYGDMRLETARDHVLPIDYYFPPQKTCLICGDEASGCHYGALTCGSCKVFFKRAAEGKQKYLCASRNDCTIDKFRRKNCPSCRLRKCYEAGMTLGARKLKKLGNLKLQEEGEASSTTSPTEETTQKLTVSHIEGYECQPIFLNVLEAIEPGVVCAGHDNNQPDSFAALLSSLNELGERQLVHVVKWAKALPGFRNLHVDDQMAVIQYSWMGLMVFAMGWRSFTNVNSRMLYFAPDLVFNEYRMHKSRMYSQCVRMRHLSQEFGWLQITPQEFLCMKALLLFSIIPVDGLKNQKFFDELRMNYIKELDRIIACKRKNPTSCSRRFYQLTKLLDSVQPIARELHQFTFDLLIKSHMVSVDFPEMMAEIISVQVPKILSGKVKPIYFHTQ
Estrogen receptor (Homo sapiens), sequence (P03372 whole entry, looked up): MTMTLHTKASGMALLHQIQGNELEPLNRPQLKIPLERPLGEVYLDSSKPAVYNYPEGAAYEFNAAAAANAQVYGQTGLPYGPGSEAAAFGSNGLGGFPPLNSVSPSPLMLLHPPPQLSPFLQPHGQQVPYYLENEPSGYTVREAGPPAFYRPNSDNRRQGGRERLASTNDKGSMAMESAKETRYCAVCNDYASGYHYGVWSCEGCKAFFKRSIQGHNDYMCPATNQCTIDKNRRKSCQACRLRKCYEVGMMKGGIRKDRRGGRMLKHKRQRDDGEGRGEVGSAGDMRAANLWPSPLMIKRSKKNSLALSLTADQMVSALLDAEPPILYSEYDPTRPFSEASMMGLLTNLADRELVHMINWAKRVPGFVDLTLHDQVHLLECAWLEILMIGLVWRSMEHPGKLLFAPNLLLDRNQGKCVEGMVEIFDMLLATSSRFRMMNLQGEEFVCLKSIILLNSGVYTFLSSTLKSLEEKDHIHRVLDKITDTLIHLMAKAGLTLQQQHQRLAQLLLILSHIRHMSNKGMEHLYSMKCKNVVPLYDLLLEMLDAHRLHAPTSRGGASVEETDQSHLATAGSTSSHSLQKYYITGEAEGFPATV

As for `CCOP(=O)(OCC)Oc1cc(C)nc(C(C)C)n1`, the Potency entry in assay [1], in [2], in [3], in assay [4], in [5] and in assay [6] was “inactive” throughout. The Potency result in [7] and in assay [8] was “inactive” each time.
With `Cc1cnc2c(C(=O)O)c(Cl)ccc2c1`, the Potency result in assay [1], in assay [2], in [3], in assay [4], in [5] and in [6] was “inactive” each time. Besides, the Potency result in [9] was “inactive”.
For `Clc1ccc(C2(Cn3cncn3)OCCO2)c(Cl)c1`, the Potency result in assay [1], in assay [2], in assay [3], in [4], in assay [5] and in [6] was “inactive” in each case. Besides, the Potency entry in assay [9], in assay [7] and in [8] was “inactive” throughout.
With `S=C=NCCc1ccccc1`, the Potency result in assay [1], in assay [2], in assay [10], in assay [6], in [7] and in [8] was “inactive” in each case. Besides, the Potency in [3] is 30.7 µM (active).
Turning to `O=C(NC(=O)c1ccccc1Cl)Nc1ccc(OC(F)(F)F)cc1`, the Potency result in assay [1], in assay [2], in assay [3], in assay [4], in [5] and in assay [10] was “inactive” in each case. Moreover, the Potency result in assay [6], in assay [7] and in [8] was “inactive” in each case.
As for `CCC1COC(Cn2cncn2)(c2ccc(Cl)cc2Cl)O1` (stereo unspecified), the Potency in [1] was 54.5 µM (active). Besides, the Potency entry in [2], in assay [3], in [4], in assay [5], in [6] and in assay [9] was “inactive” throughout. Besides, the Potency entry in [8] was “inactive”.
As to `O=C(N[C@@H]1N=C(c2ccccc2F)c2cccc3c2N(CC3)C1=O)c1cc2ccccc2[nH]1`, the Potency result in [1], in assay [2], in [3], in assay [4], in assay [5] and in assay [6] was “inactive” in each case. The Potency entry in [7] and in assay [8] was “inactive” each time.
As to `C=Cc1cccc(CCl)c1`, the Potency result in assay [1], in [2], in [3], in [4], in assay [6] and in assay [9] was “inactive” each time. In addition, the Potency entry in [7] and in [8] was “inactive” throughout.
In the case of `O=C(O)CCCCCCNC1c2ccccc2CCc2ccccc21`, the Potency entry in assay [1], in assay [2], in assay [3], in assay [4], in [5] and in assay [6] was “inactive” each time. For the same molecule, the Potency result in assay [9], in assay [7] and in assay [8] was “inactive” in each case.
On to `CC(Cc1ccc(OCC(=O)O)cc1)NCC(O)c1csc(C(F)(F)F)n1` (stereo unspecified), for which the Potency result in assay [1], in assay [2], in assay [3], in assay [4], in [5] and in [6] was “inactive” in each case. Besides, the Potency result in assay [9], in assay [7] and in assay [8] was “inactive” each time.
As to `[O]=[Cr][O][Cr]=[O]`, the Potency entry in assay [1], in assay [2], in [3], in assay [4], in assay [5] and in [6] was “inactive” each time. The Potency entry in assay [9] was “inactive”.
With `NC(=O)C(Cl)Cl`, the Potency entry in [1], in assay [2], in assay [3], in assay [4], in assay [5] and in assay [6] was “inactive” throughout.
Take `OCC(Br)CBr` (stereo unspecified): the Potency entry in assay [1], in assay [2], in assay [3], in assay [5], in assay [6] and in assay [9] was “inactive” in each case. In addition, the Potency result in assay [8] is “inactive”.
`[O-][Cl+3]([O-])([O-])O`: the Potency result in [1], in assay [2], in assay [3], in assay [4], in assay [5] and in assay [6] was “inactive” throughout.
For `O=NN(CCO)CCO`, the Potency entry in [1], in assay [2], in assay [3], in assay [4], in [5] and in assay [10] was “inactive” each time. Also, the Potency result in assay [6], in assay [9], in assay [7] and in assay [8] was “inactive” in each case.
In the case of `C#CC1(O)CCCCC1`, the Potency entry in assay [1], in [2], in assay [3], in assay [4], in assay [6] and in [7] was “inactive” throughout. The Potency entry in [8] was “inactive”.
Consider `C#CCC1=C(C)C(OC(=O)C2C(C=C(C)C)C2(C)C)CC1=O` (stereo unspecified), for which the Potency entry in assay [1], in assay [2], in assay [4], in assay [6], in assay [7] and in [8] was “inactive” throughout. In addition, the Potency in assay [3] is 60.7 µM (active).
In the case of `Cc1ccn2nc(S(=O)(=O)Nc3c(F)cccc3F)nc2n1`, the Potency result in [1], in assay [2], in assay [3], in assay [4], in assay [6] and in assay [7] was “inactive” in each case. For the same molecule, the Potency entry in assay [8] is “inactive”.
In the case of `CCN(CC)CCN1C(=O)CN=C(c2ccccc2F)c2cc(Cl)ccc21`, the Potency result in [1], in assay [2], in [3], in assay [5], in [6] and in assay [9] was “inactive” in each case. In assay [8], the Potency result is “inactive”.
For the molecule `O=[N+]([O-])c1ccc(CCl)cc1`, the Potency result in [1], in [2], in assay [3], in [4], in [5] and in assay [6] was “inactive” in each case. The Potency entry in [9] and in [8] was “inactive” each time.
`N#Cc1ccc(N(CC(N)=O)CC(F)(F)F)cc1C(F)(F)F`: the Potency entry in [1], in assay [2], in assay [3], in assay [4], in assay [6] and in assay [9] was “inactive” each time. In addition, the Potency entry in [7] and in assay [8] was “inactive” in each case.
Turning to `COC(=O)c1ccccc1S(=O)(=O)NC(=O)Nc1nc(C)nc(OC)n1`, the Potency entry in [1], in assay [2], in assay [3], in assay [4], in assay [5] and in assay [6] was “inactive” in each case. Further, the Potency result in assay [7] and in assay [8] was “inactive” throughout.
In the case of `CCC[CH2][Sn]([CH2]CCC)([CH2]CCC)[CH2]CCC`, the Potency in assay [1] was 13.7 µM (active); in assay [3] it was 19.3 µM (active); in [4] it was 13.7 µM (active); in assay [5], 27.3 µM (active); in assay [6], 43.3 µM (active). The Potency result in [2], in [7] and in assay [8] was “inactive” throughout.
For `CC(=O)C(Cl)C(=O)N(C)C` (stereo unspecified), the Potency result in assay [1], in [2], in assay [3], in [4], in [5] and in [6] was “inactive” each time. Besides, the Potency result in [9] and in [8] was “inactive” each time.
